Reference: PubChem BioAssay (NCI)
About 83,000 compounds went through this panel and 20% of them were active in at least one assay; those are over-represented in the sample as a whole.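 Percent growth is the endpoint: 0 to 100 indicates growth inhibition (40 means 60% inhibition), 0 means no net growth, and negative values indicate cell death.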 The source made the active and inactive calls. Rule for the calls: active = growth percent below 10; inactive = the rest.

Columns and labels:
Experiment in all cases: NCI-60 one-dose screen, 48 h (100 = growth as untreated, 0 = no growth, -100 = all killed)
Details in all cases: 10 µM unless noted
[1] = test system: HCT-15 colon
[2] = test system: HT29 colon
[3] = test system: SNB-75 CNS
[4] = test system: SNB-19 CNS
[5] = test system: U251 CNS
[6] = test system: PC-3 prostate
[7] = test system: SK-MEL-5 melanoma
[8] = test system: UACC-62 melanoma
[9] = test system: LOX IMVI melanoma
[10] = test system: SK-MEL-28 melanoma
[11] = test system: SK-MEL-2 melanoma
[12] = test system: EKVX NSCLC
[13] = test system: SN12C renal
[14] = test system: UO-31 renal
[15] = test system: TK-10 renal
[16] = test system: ACHN renal
[17] = test system: CAKI-1 renal
[18] = test system: MOLT-4 leukemia
[19] = test system: CCRF-CEM leukemia
[20] = test system: A498 renal

Row | Compound | growth [1] | growth [2] | growth [3] | growth [4] | growth [5] | growth [6] | growth [7] | growth [8] | growth [9] | growth [10] | growth [11] | growth [12] | growth [13] | growth [14] | growth [15] | growth [16] | growth [17] | growth [18] | growth [19] | growth [20]
1 | COc1ccc2c3c(ccc2c1)C(=O)/C(=C\O)CC3 | 87.3% (inactive) | 103% (inactive) | 91.9% (inactive) | 103% (inactive) | 82.6% (inactive) | 88.2% (inactive) | 103% (inactive) | 107% (inactive) | 87.1% (inactive) | 128% (inactive) | 99.8% (inactive) | 78.5% (inactive) | 100% (inactive) | 96.6% (inactive) | 93.4% (inactive) | 102% (inactive) | 105% (inactive) | 88.4% (inactive) | – | –
2 | COC(=O)Nc1ccc2ccc3c(NC(=O)OC)ccc4ccc1c2c43 (tested in a mixture with another compound) | 35.6% (inactive) | 30.6% (inactive) | 50.7% (inactive) | 60.8% (inactive) | 41% (inactive) | 48.4% (inactive) | 37.3% (inactive) | 41.5% (inactive) | 32.9% (inactive) | 73.3% (inactive) | 52.8% (inactive) | 68.1% (inactive) | 68.4% (inactive) | 42.1% (inactive) | 85.9% (inactive) | 59% (inactive) | 50.7% (inactive) | 35% (inactive) | 54.4% (inactive) | –
3 | CCSc1nc(-c2cccs2)n2nc(-c3ccco3)cc2n1 | 78% (inactive) | 88.8% (inactive) | 84.2% (inactive) | 109% (inactive) | 91.4% (inactive) | 99% (inactive) | 86.5% (inactive) | 85.2% (inactive) | 92% (inactive) | 113% (inactive) | 105% (inactive) | 81.3% (inactive) | 89.7% (inactive) | 79.7% (inactive) | – | 94.1% (inactive) | 86.3% (inactive) | 115% (inactive) | 88.7% (inactive) | 94.4% (inactive)
4 | CCOc1nc(-c2ccco2)n2nc(-c3ccco3)cc2n1 | 99.4% (inactive) | 100% (inactive) | 82.9% (inactive) | 97.3% (inactive) | 98.3% (inactive) | 105% (inactive) | 81.4% (inactive) | 86.4% (inactive) | 98.4% (inactive) | 110% (inactive) | 117% (inactive) | 95% (inactive) | 104% (inactive) | 91.1% (inactive) | – | 95.5% (inactive) | 95.9% (inactive) | – | 102% (inactive) | 83.5% (inactive)
5 | CC1CN(/N=C/c2ccc([N+](=O)[O-])o2)C(=N)O1 (stereo not drawn) | 97.8% (inactive) | 108% (inactive) | 105% (inactive) | 99.7% (inactive) | 101% (inactive) | 89.5% (inactive) | 93.4% (inactive) | 92.7% (inactive) | 95.4% (inactive) | 115% (inactive) | 123% (inactive) | 104% (inactive) | 91% (inactive) | 73.9% (inactive) | 105% (inactive) | 92.9% (inactive) | 96.4% (inactive) | 107% (inactive) | 112% (inactive) | –
6 | C/C=C(/C(=C/C)c1ccc(O)cc1)c1ccc(O)cc1 | 31.7% (inactive) | 38.6% (inactive) | 9.32% (active) | 34.6% (inactive) | 32.8% (inactive) | 46.2% (inactive) | 5.64% (active) | 31.2% (inactive) | 39.1% (inactive) | 52.4% (inactive) | 44.9% (inactive) | 35.7% (inactive) | 42.8% (inactive) | 38.1% (inactive) | – | 38.4% (inactive) | 42.1% (inactive) | 34% (inactive) | 17.1% (inactive) | 31.4% (inactive)
7 | O=C(CNc1ccc2c(c1)C(=O)c1ccccc1C2=O)Nc1ccc2c(c1)C(=O)c1ccccc1C2=O | -81.5% (active) | -54.5% (active) | -51.4% (active) | -29.9% (active) | -91.4% (active) | -24.3% (active) | -98.1% (active) | -93.3% (active) | -91.7% (active) | -75.1% (active) | -74.4% (active) | -18.5% (active) | -87% (active) | -96.5% (active) | – | -94.3% (active) | -80.8% (active) | -36.6% (active) | -11.6% (active) | 27.6% (inactive)
8 | Clc1ccc2c(c1)C(Br)c1cc(Cl)cc(Cl)c1-2 (stereo not drawn) | 78.1% (inactive) | 111% (inactive) | 73.5% (inactive) | 90.9% (inactive) | 79.5% (inactive) | 82.6% (inactive) | 51.2% (inactive) | 66.1% (inactive) | 4.27% (active) | 112% (inactive) | 95.5% (inactive) | 46.2% (inactive) | 27.5% (inactive) | 76.6% (inactive) | 118% (inactive) | 99.1% (inactive) | – | -20.2% (active) | -37.8% (active) | 120% (inactive)
9 | OC(c1ccccc1)C(NCc1ccccc1)c1ccccc1 (stereo not drawn) | 108% (inactive) | 103% (inactive) | 91% (inactive) | 87.8% (inactive) | 102% (inactive) | 79.9% (inactive) | 108% (inactive) | 90.3% (inactive) | 85.5% (inactive) | 101% (inactive) | 120% (inactive) | 86% (inactive) | 104% (inactive) | 92% (inactive) | – | 99.5% (inactive) | 62.8% (inactive) | 100% (inactive) | 97.3% (inactive) | 87.7% (inactive)
10 | O=C1NC(=O)/C(=C/c2ccc(Cl)cc2Cl)N1 | 103% (inactive) | 121% (inactive) | 83.7% (inactive) | 107% (inactive) | 102% (inactive) | 96.5% (inactive) | 108% (inactive) | 102% (inactive) | 97.3% (inactive) | 109% (inactive) | 103% (inactive) | 77.4% (inactive) | 107% (inactive) | 80.7% (inactive) | 110% (inactive) | 109% (inactive) | 102% (inactive) | 94.5% (inactive) | 92.3% (inactive) | –
11 | NS(=O)(=O)c1cc(C2(O)NC(=O)c3ccccc32)ccc1Cl (stereo not drawn) | 104% (inactive) | 98.4% (inactive) | 91.4% (inactive) | 104% (inactive) | 103% (inactive) | 91.7% (inactive) | 115% (inactive) | 103% (inactive) | 98.8% (inactive) | 116% (inactive) | 113% (inactive) | 108% (inactive) | 101% (inactive) | 76.4% (inactive) | – | 90.7% (inactive) | 93.9% (inactive) | 93.6% (inactive) | 98.9% (inactive) | 129% (inactive)
12 | O=C1CSC(c2ccccc2Cl)N1c1nnc(Cn2nnc3ccccc32)o1 (stereo not drawn) | 74.8% (inactive) | 81.2% (inactive) | 81.6% (inactive) | 83.3% (inactive) | 77.6% (inactive) | 68.9% (inactive) | 79.3% (inactive) | 63.8% (inactive) | 85.9% (inactive) | 92.8% (inactive) | 91.7% (inactive) | 75% (inactive) | 87.4% (inactive) | 66.3% (inactive) | – | 83.6% (inactive) | 40.6% (inactive) | 73.4% (inactive) | 85.6% (inactive) | 50.2% (inactive)
13 | O=C(O)CCC(=O)OC[C@@H](NC(=O)C(Cl)Cl)[C@H](O)c1ccc([N+](=O)[O-])cc1 | 93.9% (inactive) | 95.8% (inactive) | 88% (inactive) | 99.4% (inactive) | 99.3% (inactive) | 87.5% (inactive) | 89.8% (inactive) | 98% (inactive) | 96.7% (inactive) | 106% (inactive) | 105% (inactive) | 106% (inactive) | 92.9% (inactive) | 72% (inactive) | – | 88.1% (inactive) | 89.6% (inactive) | 90.7% (inactive) | 89.7% (inactive) | 117% (inactive)
14 | O=C1CSC(c2ccccc2O)N1c1nnc(Cn2ccnc2)o1 (stereo not drawn) | 28.8% (inactive) | 86.2% (inactive) | 74.9% (inactive) | 86.3% (inactive) | 66.6% (inactive) | 64.6% (inactive) | 55.1% (inactive) | 77.4% (inactive) | 56% (inactive) | 74.8% (inactive) | 90.3% (inactive) | 81.5% (inactive) | 66.1% (inactive) | 32.9% (inactive) | – | 53.6% (inactive) | -37.5% (active) | 48.6% (inactive) | 34% (inactive) | 99.5% (inactive)
15 | CCCCN=C(N)c1ccc(OCCSCCOc2ccc(C(N)=NCCCC)cc2)cc1 | 90.5% (inactive) | 44% (inactive) | 65.7% (inactive) | 36.7% (inactive) | 34.5% (inactive) | 44.4% (inactive) | 22.6% (inactive) | 58.3% (inactive) | 58.1% (inactive) | 69.6% (inactive) | 59.9% (inactive) | 36.8% (inactive) | 26.3% (inactive) | 93.5% (inactive) | – | 87% (inactive) | 115% (inactive) | 67.8% (inactive) | 72.1% (inactive) | 57.4% (inactive)
